Consider 44 sequences from publication PMC10726135, “HNF4α isoforms regulate the circadian balance between carbohydrate and lipid metabolism in the liver”.

The full ranking holds about 18,000 sequences; the median of “log2 normalized intensity” is about 0.36, and the highest 2% start at about 7.3. The entries come from a sample that favours the highest values as a whole.

For the test, the target named is T1, HNF4alpha8 (COS-7 nuclear extract) (Homo sapiens, UniProt P41235-5 1-452).
T1 sequence: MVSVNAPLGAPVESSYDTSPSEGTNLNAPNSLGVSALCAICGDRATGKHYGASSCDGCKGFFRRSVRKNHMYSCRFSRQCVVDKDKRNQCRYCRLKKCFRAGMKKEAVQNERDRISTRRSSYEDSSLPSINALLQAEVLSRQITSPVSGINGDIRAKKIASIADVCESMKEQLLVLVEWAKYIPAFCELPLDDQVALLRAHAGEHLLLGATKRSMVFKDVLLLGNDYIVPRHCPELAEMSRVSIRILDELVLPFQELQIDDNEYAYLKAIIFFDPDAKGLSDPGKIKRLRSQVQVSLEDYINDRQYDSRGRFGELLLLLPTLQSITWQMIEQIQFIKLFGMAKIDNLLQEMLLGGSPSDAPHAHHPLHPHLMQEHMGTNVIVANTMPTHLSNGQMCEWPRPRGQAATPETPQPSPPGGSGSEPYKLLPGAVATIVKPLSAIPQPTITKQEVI
The test can be described thus: protein-binding microarray; COS-7 nuclear extract on double-stranded Agilent 4x180k PBM; binding buffer, salt, pH and temperature not given in the material; high values mean tight binding. The following applies: chain copies: 2; label: 3' end of strand 1 on the slide; dsDNA, one strand shown. In short, it runs like this:
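Binding signal was defined as the normalized, background-corrected gProcessedSignal reported by Agilent software. It came from nuclear extracts of COS-7 cells transiently transfected with a human HNF4α isoform expression vector, applied to a custom Agilent SurePrint G3 4x180k array. That array held ~44,000 test sequences in quadruplicate as double-stranded ~60-nt oligonucleotides, and bound HNF4α was imaged at 2-µm resolution on an Agilent G2565CA scanner.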
As to “AAGTATCTCGGTCAAACCTTTGACCCTTTAGCCTAGGGAGATTAGAGTATCGGTCGA”, the binding signal was determined as 6.9 log2 normalized intensity.

As for “TGCTCATAGCTACGGGTGACCTTGAGCACTGCCTAGGGAGATTAGAGTATCGGTCGA”, the binding signal was 3.93 log2 normalized intensity.

Regarding “ACAGTAGACTTTTTTTTTCTTAATTGCCCTGCCTAGGGAGATTAGAGTATCGGTCGA”, the binding signal is 3.18 log2 normalized intensity.

Consider “AGTGGTTTAAAAACTTATCTTGTGACCTTTGCCTAGGGAGATTAGAGTATCGGTCGA”, for which the binding signal was found to be 7.47 log2 normalized intensity.

As for “GTGCTTGGACCTGCTCTGTTTTCTTTCGGTGCCTAGGGAGATTAGAGTATCGGTCGA”, the binding signal is 1.24 log2 normalized intensity.

With “GGAGCAGAGCGATCAAAGGTCACAGAGACCGCCTAGGGAGATTAGAGTATCGGTCGA”, the binding signal was found to be 6.2 log2 normalized intensity.

In the case of “TTGTTTACTCATGTGGTCCTAAGACTAACCGCCTAGGGAGATTAGAGTATCGGTCGA”, the binding signal came to 0.432 log2 normalized intensity.

Take “CTGAACTTTAAACTGGTGTGTCTTGCCTTTGCCTAGGGAGATTAGAGTATCGGTCGA”: the binding signal was found to be 2.42 log2 normalized intensity.

Turning to “TCTTTGCACTTGATGTTCCCCCTCCCTGGAGCCTAGGGAGATTAGAGTATCGGTCGA”, the binding signal was 4.84 log2 normalized intensity.

Turning to “GTGGGAGAAAGCTTTGGACTTTGGGCTGTGGCCTAGGGAGATTAGAGTATCGGTCGA”, the binding signal is 6.47 log2 normalized intensity.

Take “TGCAGTTTCCCTATTCTCAGTGATATAAAAGCCTAGGGAGATTAGAGTATCGGTCGA”: the binding signal was 0.942 log2 normalized intensity.

Regarding “CACCCAGAACTTTGACCGTTTGATTATTTGGCCTAGGGAGATTAGAGTATCGGTCGA”, the binding signal was found to be 2.96 log2 normalized intensity.

Take “GGCCAGGTGGGCTGCTCCCAGTGCCCTTTGGCCTAGGGAGATTAGAGTATCGGTCGA”: the binding signal was 4.47 log2 normalized intensity.

With “TTCGGGGCACTGCTCCCTGCCCCTACCCCCGCCTAGGGAGATTAGAGTATCGGTCGA”, the binding signal was determined as 5.02 log2 normalized intensity.

For “AGCAATCATATATGCATTTGTCTCAGGTGGGCCTAGGGAGATTAGAGTATCGGTCGA”, the binding signal turned out to be 1.26 log2 normalized intensity.

On to “GGTGGACTTTGGCCGTGAAGCCGTCCTGTCGCCTAGGGAGATTAGAGTATCGGTCGA”, for which the binding signal worked out at 5.87 log2 normalized intensity.

In the case of “CCCTGCCACTCTTTTTTAGACTTTGACCTCGCCTAGGGAGATTAGAGTATCGGTCGA”, the binding signal was 10.2 log2 normalized intensity.

As to “AACTGACACTTGTTTGAATTGTGATAATAAGCCTAGGGAGATTAGAGTATCGGTCGA”, the binding signal was 1.04 log2 normalized intensity.

On to “GGTGTGAGAGGGCAAAGGTCACAGCATTAGGCCTAGGGAGATTAGAGTATCGGTCGA”, for which the binding signal was 7.08 log2 normalized intensity.

In the case of “AGAGTGAGCAGCACTTTTGGAGTTTGACCTGCCTAGGGAGATTAGAGTATCGGTCGA”, the binding signal worked out at 8.51 log2 normalized intensity.

Take “GTGCTCCTCCCCATCTCAGCCTCTCAGGTCGCCTAGGGAGATTAGAGTATCGGTCGA”: the binding signal is 1.84 log2 normalized intensity.

Regarding “GCCTGTCACCCAACCTCACCTAACCACATTGCCTAGGGAGATTAGAGTATCGGTCGA”, the binding signal was 1.21 log2 normalized intensity.

Turning to “AGGGATTTCAGTGCCCTCATAAGAGACTTTGCCTAGGGAGATTAGAGTATCGGTCGA”, the binding signal was determined as 2.22 log2 normalized intensity.

“CTATGTCAGGCCATTTCACCTTTGCCCTGTGCCTAGGGAGATTAGAGTATCGGTCGA”: the binding signal came out at 7.53 log2 normalized intensity.

On to “AATACTTGCCTAAGGTCAATGTCCTTTTTCGCCTAGGGAGATTAGAGTATCGGTCGA”, for which the binding signal was 4.53 log2 normalized intensity.

Regarding “TGCCTCTTTTCTGCTTTTGGAATTTGACCTGCCTAGGGAGATTAGAGTATCGGTCGA”, the binding signal turned out to be 8.78 log2 normalized intensity.

With “CTAATGGAGAGGATGGGGACAAAGGTCAAGGCCTAGGGAGATTAGAGTATCGGTCGA”, the binding signal is 8.12 log2 normalized intensity.

For the sequence “AAGGGTCAAGGGTCATTTGTTTTTACAGACGCCTAGGGAGATTAGAGTATCGGTCGA”, the binding signal turned out to be 6.77 log2 normalized intensity.

For “AAAGTCCAACACAGAAGCCTTTTGTTCTTTGCCTAGGGAGATTAGAGTATCGGTCGA”, the binding signal was 2.15 log2 normalized intensity.

For “TTATCTCAGATGAGACTTTGGACTTTTGAAGCCTAGGGAGATTAGAGTATCGGTCGA”, the binding signal stood at 8.04 log2 normalized intensity.

“GCTCAGCTGGTTGCCCCTTTGACCCTCGGGGCCTAGGGAGATTAGAGTATCGGTCGA”: the binding signal was found to be 7.06 log2 normalized intensity.

For “CCGCAGCGCTGGTGGCTGCAAGGTTTGTGTGCCTAGGGAGATTAGAGTATCGGTCGA”, the binding signal came to 0.472 log2 normalized intensity.

“CACTCTGGTGCCCTCTGAGTGTTTGACCTTGCCTAGGGAGATTAGAGTATCGGTCGA”: the binding signal came out at 5.61 log2 normalized intensity.

With “GCTTTTGGAAGGACTTCGAATGGTATGCTAGCCTAGGGAGATTAGAGTATCGGTCGA”, the binding signal is -0.468 log2 normalized intensity.

For the sequence “GATGTTGGGAGGAGTGGACTTTGATCTCAGGCCTAGGGAGATTAGAGTATCGGTCGA”, the binding signal is 9.38 log2 normalized intensity.

Regarding “GTTGGTTTCTGGGATTTGTACAAGTGATTGGCCTAGGGAGATTAGAGTATCGGTCGA”, the binding signal amounted to 1.63 log2 normalized intensity.

“TTCAGGCAGGAATGCTGAACAATTGATTTAGCCTAGGGAGATTAGAGTATCGGTCGA”: the binding signal stood at -0.858 log2 normalized intensity.

Take “CCTGACCTGCCCTTTGTCCCTCCTGCTAGTGCCTAGGGAGATTAGAGTATCGGTCGA”: the binding signal worked out at 3.93 log2 normalized intensity.

Turning to “TCACAAAGGGCTGAGGTTAAAGTCCACATTGCCTAGGGAGATTAGAGTATCGGTCGA”, the binding signal came out at 8.03 log2 normalized intensity.

Take “AATGACCTTTGTCCAGCTGTGCCGAGCCTGGCCTAGGGAGATTAGAGTATCGGTCGA”: the binding signal was found to be 4.91 log2 normalized intensity.

In the case of “GCTAGACTTGGACCAGCTTTTGGAAGGACTGCCTAGGGAGATTAGAGTATCGGTCGA”, the binding signal worked out at 0.0118 log2 normalized intensity.

As to “AACTTTTCCATGTCCAAAGGTCTTCATGAGGCCTAGGGAGATTAGAGTATCGGTCGA”, the binding signal is 4.33 log2 normalized intensity.

Take “TAAGTGTGGGTTTAAGTAAGCCCCCTTCCCGCCTAGGGAGATTAGAGTATCGGTCGA”: the binding signal was 4.85 log2 normalized intensity.

Consider “GTCTTATCTACCTGGCTTGTTTGCAAAGCAGCCTAGGGAGATTAGAGTATCGGTCGA”, for which the binding signal came to 0.749 log2 normalized intensity.
